ROC1-CUL1 inh: inhibitors of human ROC1-CUL1 ubiquitin ligase activity | inhibition, % at 10 µM | P62877+Q13616 | 140,000 compounds, 0.6% hits | in vitro K48 di-Ub FRET, acceptor:donor ratio, 45 min; in the data active = inhibition above about 25%
Target sequence (P62877 whole entry, looked up): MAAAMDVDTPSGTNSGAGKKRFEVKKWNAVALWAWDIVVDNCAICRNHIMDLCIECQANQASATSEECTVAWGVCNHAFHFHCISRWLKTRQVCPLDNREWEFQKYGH
Target sequence (Q13616 whole entry, looked up): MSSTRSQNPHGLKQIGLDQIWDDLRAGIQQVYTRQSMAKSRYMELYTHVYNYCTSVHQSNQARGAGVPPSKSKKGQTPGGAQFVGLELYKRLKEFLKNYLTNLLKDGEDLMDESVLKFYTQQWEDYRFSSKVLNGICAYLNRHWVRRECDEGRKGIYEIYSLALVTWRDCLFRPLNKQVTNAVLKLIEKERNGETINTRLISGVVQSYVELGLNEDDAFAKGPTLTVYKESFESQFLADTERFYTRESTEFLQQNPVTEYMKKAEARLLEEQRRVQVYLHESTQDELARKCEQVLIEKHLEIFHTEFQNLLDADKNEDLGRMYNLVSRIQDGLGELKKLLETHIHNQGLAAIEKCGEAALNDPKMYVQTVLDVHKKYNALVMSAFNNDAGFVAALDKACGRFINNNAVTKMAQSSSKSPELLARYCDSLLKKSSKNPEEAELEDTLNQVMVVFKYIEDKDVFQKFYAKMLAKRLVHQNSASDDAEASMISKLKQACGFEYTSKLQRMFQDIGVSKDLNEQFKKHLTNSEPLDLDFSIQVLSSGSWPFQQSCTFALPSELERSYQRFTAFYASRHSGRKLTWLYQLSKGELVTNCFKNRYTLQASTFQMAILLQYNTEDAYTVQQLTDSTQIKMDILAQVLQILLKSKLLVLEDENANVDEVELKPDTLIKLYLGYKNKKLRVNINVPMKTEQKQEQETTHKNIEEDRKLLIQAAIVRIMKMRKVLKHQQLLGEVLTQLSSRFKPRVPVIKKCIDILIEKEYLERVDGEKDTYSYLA
Starred values were filed as active, the others as inactive. The entries come from a sample that favours hits as a whole.

SMILES | ROC1-CUL1 inh
Cc1[nH]n(-c2ccccc2)c(=O)c1C(c1cccc(OCc2ccc(Cl)cc2)c1)c1c(C)[nH]n(-c2ccccc2)c1=O | 10.2
O=C(O)c1cccc(COc2cccc(Br)c2)c1 | -1.4
COc1cccc(NC(=O)CC2C(=O)N(c3ccc(Cl)cc3)C(=S)N2CCc2ccc(F)cc2)c1 (configuration not stated) | 2.6
Cc1ccc(NC(=O)c2c(N3CCCC3=O)c3cc(C)ccc3n2C)c(C)c1 | -8.4
Cc1cc2nc(-c3ccccn3)cc(C(F)(F)F)n2n1 | 4.3
CCC(CC)C(=O)N1CCN(S(=O)(=O)c2ccc(F)cc2)CC1 | 6.6
COC(=O)C(NC(=O)c1ccc(F)cc1)(Nc1nc2ccc(S(C)(=O)=O)cc2s1)C(F)(F)F (configuration not stated) | 2.0
COc1ccccc1NC(=O)C1CCN(c2cnccn2)CC1 | -5.9
Clc1nn2nnnc2c2ccccc12 | 29.7*
CCO[C@H]1[C@H](NC(=O)c2ccco2)c2ccccc2C12CCN(C(=O)[C@@H]1C[C@@H](C)NC(=S)N1)CC2 | -4.1
O=C1NN(c2cccc(Cl)c2)C(=O)/C1=C\c1ccc(F)cc1 | 83.5*
COc1ccc(CC(=O)Nc2cccc(SC)c2)cc1 | 0.9
Cc1ccc2c(c1)-c1cc(C)nn1C(c1c(F)cccc1Cl)N2 (configuration not stated) | 3.6
Cc1ccc(N2C(=O)NC(=O)C(C=Nc3ccc(O)c(C(=O)O)c3)C2=O)cc1 (configuration not stated) | 5.4
Cc1[nH]n(-c2ccccc2)c(=O)c1C(c1ccc(OCc2ccc(F)cc2)cc1)c1c(C)[nH]n(-c2ccccc2)c1=O | -6.9
COc1ccc(S(=O)(=O)N2CCN(c3ccc(F)cc3)CC2)cc1Br | -1.8
COc1ccc(CNC(=O)c2cnc(N(C)C)nc2)cc1 | -6.6
CN(C(=O)c1ccco1)C(Cc1ccc(F)cc1F)C1CCN(Cc2ccc3c(c2)OCO3)CC1 (configuration not stated) | 3.8
O=C(O)CCC(=O)N1CCN(C(c2ccccc2)c2ccccc2)CC1 | 3.2
CCOc1cc(C(c2c(C)[nH]n(-c3ccccc3)c2=O)c2c(C)[nH]n(-c3ccccc3)c2=O)ccc1OCc1ccc(Cl)cc1 | 18.8
CC(=O)Oc1cc(C(=O)Nc2ccc(Oc3ccccc3)cc2)cc(OC(C)=O)c1OC(C)=O | 38.5*
CCCCCC(=O)N1c2ccccc2C(C)(c2ccccc2)CC1(C)C (configuration not stated) | 6.9
O=C(O)CNS(=O)(=O)c1cccc2ccccc12 | 6.6
COc1cc(C2C(C(=O)c3cc4ccccc4o3)C(=O)C(=O)N2c2nnc(C)s2)ccc1OCc1ccccc1 (configuration not stated) | 64.6*
CCN1CCCC1CN(CC1CCN(CCOC)CC1)C(=O)c1ccoc1 (configuration not stated) | 4.1
SMILES | ROC1-CUL1 inh
N=CC1Nc2ccccc2C1=O (configuration not stated) | 31.1*
COC(=O)/C(=C1/C(=O)N(c2ccccc2)N=C1C)C(F)(F)F | 38.8*
CC1CCN(S(=O)(=O)c2ccc3c(ccn3CC(=O)NCc3ccccc3F)c2)CC1 | 1.3
Cc1cc(N2CCC(C(=O)NCCC(C)C)CC2)n2nc(C)c(-c3ccc(Cl)cc3)c2n1 | 3.8
CCCNS(=O)(=O)c1cccc2c(N)cccc12 | 57.5*
S=C1C=C(c2ccccc2)Sc2ccccc2N1 | 9.8
O=C1NC(=S)N(c2ccccc2)C(=O)/C1=C/c1cc(Br)ccc1O | 1.9
CCCCCOc1ccc(C2C(C(=O)c3cc4ccccc4o3)C(=O)C(=O)N2c2nc(C)c(C(C)=O)s2)cc1OC (configuration not stated) | 0.7
COc1cccc(C2C3=C(N=c4s/c(=C/c5ccc(O)c(OC)c5)c(=O)n42)c2ccccc2CC3)c1 (configuration not stated) | -4.0
CCOC(=O)C1C(c2ccc3c(c2)OCO3)NC(=O)NC1(O)C(F)(F)F (configuration not stated) | -3.1
Oc1ccc(NCc2ccc(Cl)cc2)cc1 | 93.6*
O=C(CN1C(=O)S/C(=C\c2cccn2-c2cccc(C(=O)O)c2)C1=O)Nc1ccc(Cl)cc1 | 48.5*
CCCCCCOC(=O)Oc1ccc(C=Nc2ccc(OCC)cc2)cc1 | -1.0
CC(=O)NCc1ccc(OC(C)=O)c(OC(C)=O)c1 | 1.6
CCOc1cccc(CNC(C)(C)CO)c1OCc1ccc(Cl)cc1Cl | -0.5
COc1cccc(/C=C(\C#N)c2nc3ccc(C)cc3[nH]2)c1 | 16.9
CCOc1cc(C(c2c(C)[nH]n(-c3ccccc3)c2=O)c2c(C)[nH]n(-c3ccccc3)c2=O)ccc1O | 38.9*
COc1ccccc1N1CCN(C(=O)C2CCN(S(=O)(=O)c3cnc[nH]3)CC2)CC1 | 3.6

Screening results deposited in PubChem BioAssay by Pan Lab, Icahn School of Medicine at Mount Sinai.
